Data as given in PubChem BioAssay (NCI).
About 79,000 compounds went through this panel and 15% of them were active in at least one assay; those are over-represented in the sample as a whole. Unmarked numbers belong to inactive results. The source made the active and inactive calls. No stated cut-off is given here; in the data, active means growth inhibition above about 70%; inactive means the rest.

What was measured:
[1] = NCI Yeast Anticancer Drug Screen. Data for the rad50 strain (AID 155);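 further: 0% = growth of vehicle-only cultures of the same strain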; conditions: S. cerevisiae rad50 strain growth inhibition, hits give high values
In short: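 Growth of the mutant yeast was measured after compound exposure and referenced to vehicle-treated cultures.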

[2] = NCI Yeast Anticancer Drug Screen. Data for the mec2-1 strain (AID 157); conditions: S. cerevisiae mec2-1 strain, hits give high values
In short: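 Compounds were applied to mec2-1 yeast cells. Their growth was then compared with that of vehicle-treated cultures to give growth inhibition.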

[3] = NCI Yeast Anticancer Drug Screen. Data for the sgs1 mgt1 strain (AID 161);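 further: 0% = growth of cultures given vehicle only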; conditions: S. cerevisiae sgs1 mgt1 strain, hits give high values
In short: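 Yeast cells carrying a defined DNA-repair defect were exposed to test compounds. Growth inhibition was measured relative to vehicle-treated controls.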

[4] = NCI Yeast Anticancer Drug Screen. Data for the cln2 rad14 strain (AID 165);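 further: 0% = growth equal to vehicle treated cultures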; conditions: S. cerevisiae cln2 rad14 strain, hits give high values
In short: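 Strain: cln2 rad14 yeast, altered in cell cycle control and DNA damage repair. Read-out: growth inhibition vs vehicle.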

[5] = NCI Yeast Anticancer Drug Screen. Data for the bub3 strain (AID 167); conditions: S. cerevisiae bub3 mutant strain, hits give high values
In short: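 Whole-cell yeast assay. The mutant strain was incubated with compounds, and growth inhibition was determined by comparison with vehicle-treated cells.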

[6] = NCI Yeast Anticancer Drug Screen. Data for the mlh1 rad18 strain (AID 175); conditions: S. cerevisiae mlh1 rad18 strain growth inhibition, hits give high values
In short: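 A repair-deficient yeast strain is exposed to test compound, and growth is scored relative to vehicle-treated controls.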

[7] = at 5.0 µM (retest, dose inferred, filed as 0.5)
[8] = at 50.0 µM (retest, dose inferred, filed as 5.0)

Structure (SMILES) | growth inhibition [1, 7] | growth inhibition [1, 8] | growth inhibition ([1]; at 50.0 µM) | growth inhibition [2, 7] | growth inhibition [2, 8] | growth inhibition ([2]; at 50.0 µM) | growth inhibition [3, 7] | growth inhibition [3, 8] | growth inhibition ([3]; at 50.0 µM) | growth inhibition [4, 7] | growth inhibition [4, 8] | growth inhibition ([4]; at 50.0 µM) | growth inhibition [5, 7] | growth inhibition [5, 8] | growth inhibition ([5]; at 50.0 µM) | growth inhibition [6, 7] | growth inhibition [6, 8] | growth inhibition ([6]; at 50.0 µM)
Oc1ccc(C2Oc3ccccc3C=C2c2ccccc2)cc1 (configuration not stated) | 51% | 98% (active) | -10.4% | 58% | 99% (active) | -25.8% | 61% | 99% (active) | -5.2% | 15% | 99% (active) | -14.8% | 13% | 99% (active) | -1.25% | 81% (active) | 98% (active) | -7.45%
CC(=O)OC1C(O)C(C)OC(OC(=O)C2CCC3C(C2)OC2(CC(OC(=O)/C=C/c4ccccc4)C(C)CO2)C32CO2)C1OC1OC(C)C(O)C(O)C1O (configuration not stated) | 23% | 97% (active) | 88% (active) | 18% | 98% (active) | 89.9% (active) | 26% | 98% (active) | 47.1% | 17% | 92% (active) | 75.6% (active) | 21% | 97% (active) | 88% (active) | 34% | 97% (active) | 88% (active)
O=C(OC1=C(Br)C(=O)c2ccccc2C1=O)c1ccccc1 | 13% | 99% (active) | 74.5% (active) | 31% | 99% (active) | 60.2% | 32% | 98% (active) | 66.3% | 4% | 58% | -17% | 12% | 89% (active) | 12.1% | 38% | 98% (active) | 51.2%
CC1C(c2ccc(Cl)cc2)c2cc3c(cc2OC1N1CCOCC1)OCO3 (configuration not stated) | -19% | 6% | 48.4% | -30% | -7% | 58.4% | -24% | -4% | 82.2% (active) | -27% | 5% | 90% (active) | -29% | -24% | 91.3% (active) | -39% | 8% | 59.4%
C=C1CC2(CC(C(C)C)CCC2C)OC1=O (configuration not stated) | 14% | 38% | 7.5% | 13% | 52% | -2.45% | 23% | 54% | 14.7% | 31% | 57% | 19.6% | 42% | 53% | -11.8% | 35% | 64% | 2.3%
CN(/N=C/c1ccc([N+](=O)[O-])o1)C(N)=O | 10% | 44% | 80% (active) | 4% | 18% | 49.5% | 10% | 57% | 87.3% (active) | 3% | 17% | 49.5% | 6% | 28% | 46.3% | 22% | 58% | 89.4% (active)
Cc1cc(=O)n(-c2cc3cccccc-3n2)[nH]1 | -9% | 96% (active) | 96.8% (active) | 2% | 97% (active) | 71.6% (active) | 2% | 98% (active) | 97.8% (active) | -11% | 98% (active) | 70.3% (active) | -1% | 95% (active) | 86.2% (active) | -1% | 98% (active) | 96.2% (active)
CC(C)C(=O)/C=C/c1c(Cl)cccc1Cl | 22% | 26% | 26.6% | 14% | 22% | 41.9% | 11% | 20% | 48.4% | 16% | 28% | 46% | 22% | 18% | 54.9% | 19% | 21% | 43.6%
CCCC(CC)c1c(O)c(O)c(C(CC)CCC)c(C(CC)CCC)c1C(CC)CCC (configuration not stated) | 4% | 76% (active) | 95.5% (active) | -12% | 52% | 97.3% (active) | -10% | 76% (active) | 97.9% (active) | 18% | 72% (active) | 97.7% (active) | -1% | 59% | 97.2% (active) | -13% | 87% (active) | 96% (active)
